This excerpt belongs to a sample that is enriched for hits.
Pf Dd2 growth = Plasmodium falciparum Dd2 growth inhibition | P. falciparum Dd2 growth, SYBR Green, 72 h | Potency, µM (highest dose often 28.9 µM), most hits filed as inhibitors | hit rate 4.3% among 120,000; active means well fitted inhibition curve with a large enough effect; further: nearly all actives have a fitted effect of over 65% in size
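Infected erythrocytes (Dd2, 0.3% parasitemia, 2.5% hematocrit final) are added to compound in RPMI-1640/Albumax II medium, grown 72 h at 37C in low oxygen, then lysed with saponin/Triton-X containing SYBR Green and read by fluorescence.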
A number is an active result; 0 = inactive; [ ] = dose if it differs, or a comment.

SMILES	Pf Dd2 growth
Cc1cc(CNC(=O)[C@@H]2CCC[C@@H](NCc3nccn3C)CN(C)C(=O)C2)no1	0
Cc1ccc(C)c(NC(=O)C2CCN(C(=O)c3ncn4c3COC(c3ccc(F)cc3)C4)CC2)c1 (stereo not drawn)	0
O=C(c1cc2ccc3cccnc3c2[nH]1)N1CCN(c2cccc(Cl)c2)CC1	0
CC(C)OCCCNc1ncnc2sc3c(c12)CCCC3	0
CN(Cc1ncc[nH]1)C(=O)C1CCC(=O)N(CCN2CCOCC2)C1 (stereo not drawn)	0
COC1CCC12CCN(C(=O)c1ccc(C#N)cc1)CC2 (stereo not drawn)	0
O=C(c1c(O)cccc1O)N1CCOC(C(F)(F)F)C1 (stereo not drawn)	0
COc1ccc(CN2CCC3(CC2)C(=NC2CCCCC2)NC(=O)N3c2cccc(OC)c2)cc1	0
Cc1ccc(-c2cc(C(=O)N3CCC(Cc4nncn4CC4CC4)CC3)c3ccccc3n2)cc1C	2.82µM
O=C(Cn1ccn2nc3c(c2c1=O)CCCC3)NCc1cccs1	0
CC1CCC2(CC1)NC(=O)N(CC(=O)Nc1ccccc1C(F)(F)F)C2=O (stereo not drawn)	0
COc1ccccc1NC(=O)Nc1ccc(-c2nnc3n2CCCC3)cc1	3.98µM
Cc1cc(C)cc(N2C(=O)CSC23C(=O)N(CC(=O)Nc2ccc(F)cc2F)c2ccccc23)c1 (stereo not drawn)	10µM
O=C(C1CC1)N1CCCCCCn2c(nnc2-c2ccc(F)cc2)CC1	0
COc1cccc(N2C(=O)NC(=NC3CCCCC3)C23CCCN(C(=O)c2ccccc2OC)C3)c1 (stereo not drawn)	0
COc1ccc(CC2CCN(C(=O)c3c(C)noc3-c3ccc4c(c3)OCO4)CC2)cc1	7.9µM
CCC(=O)N1[C@H]2CC[C@@H]1c1cnc(-c3ccc(F)cc3)nc1C2	0
NC(=O)Cc1c[nH]c2ncc(-c3cccc(F)c3)cc12	0
COc1ccc(NC(=O)OC[C@H]2C[C@@H]3CCN2C[C@@H]3c2cc(-c3ccccc3OC)nn2C)cc1	0
COc1ccc(-c2nc3cc(C)ccc3cc2CN2CCC[C@@H]2C(N)=O)cc1OC	0
O=C(CC(F)(F)F)NCCc1noc(-c2cccnc2)n1	0
CCN(CC)S(=O)(=O)c1ccc(NC(=O)c2cc3ccc4cccnc4c3[nH]2)cc1	11.2µM
O[C@@H]1C[C@@H](c2nc(Cc3ccccc3)no2)N(CCCc2ccccc2)C1	0
O=C(c1ccc2cc[nH]c2c1)N1CCC(Cc2nncn2CC2CC2)C1 (stereo not drawn)	0
COc1ccccc1CNC(=O)Cn1c(=O)ccc2cc(S(=O)(=O)N3CCC(C)CC3)ccc21	0
SMILES	Pf Dd2 growth
CCC(=O)NCCc1sc2nc(-c3ccc(OC)cc3)nn2c1C	0
COc1ccc(C(=O)NCCc2ncc(C)n2CC2CC2)cn1	0
COc1ccc(C(CNC(=O)c2ccc(C)cc2)N2CCOCC2)cc1 (stereo not drawn)	0
Cc1cccc(NC(=O)Cc2csc(COc3cccc(C)c3)n2)c1	0
COCCN1CCC2(CCC1=O)CCN(S(=O)(=O)c1cc(C)ccc1C)CC2	0
COc1cc2c(cc1OCc1ccccc1)N(C(=O)C(C)C)CC21CCN(C)CC1	0
Cc1ccccc1C(=O)N1CCN(c2cc(-c3ccccc3)[nH]n2)CC1	0
CCCSC1=NC2(CCN(C(=O)NC3CCCCC3)CC2)N=C1c1ccccc1	0
COc1ccc(-c2noc(CC3CCN(C(=O)CCCc4ccccc4)CC3)n2)cc1	0
Cc1nc(-c2ccco2)cc([C@H]2CN3CC[C@H]2C[C@@H]3CNS(=O)(=O)c2cccs2)n1	7.1µM
COc1cc2c(cc1OCc1ccccc1)NC(=O)C21CCN(Cc2ccccc2)CC1	0
CCOC(=O)C1(Cc2ccccc2C)CCCN(C(=O)c2csc(C)n2)C1 (stereo not drawn)	0
CN(Cc1cn[nH]c1-c1ccc(F)cc1)C(=O)c1ccccc1C1CCNC1 (stereo not drawn)	0
Cc1ccc2nc(C)c(C)c(C(=O)NCc3nc(-c4ncccn4)no3)c2c1	0
COc1ccc(CNC(=O)C[C@@H]2O[C@H](CNC(=O)NC(C)C)[C@@H](O)[C@H]2O)cc1	0
CN1CCC(NC(=O)c2ccc3c(c2)n(Cc2ccc(F)cc2)c(=O)c2ccnn23)CC1	2.5µM
CCC(CC)C(=O)NC[C@H]1C[C@@H]2CCN1C[C@@H]2c1cc(-c2ccco2)nc(C)n1	0
CC[C@@H]1[C@@H](NC(=O)CC2Cc3ccccc3C2)[C@@H]2CCO[C@H]12	0
O=C1NCCCCCCN(C(=O)c2ccoc2)[C@H]2C[C@H](C(=O)N3CCN(c4ccccn4)CC3)C[C@@H]12	0
O=C(CCc1ccc(=O)[nH]n1)N[C@@H]1COCC[C@H]1Oc1ccccn1	0
COCC(=O)N1CCC2(CC1)C(=O)Nc1cc(Oc3ccccc3)c(OC)cc12	0
Cc1ccc(NC(=O)N2CCC3(CC2)C(=O)N(CC(=O)N2CCCC2)CN3c2ccccc2)cc1	7.1µM
Cc1ccc(NC(=O)N2C[C@@H](F)C[C@H]2C(=O)N2CCc3ccccc3C2)cc1Cl	0
Cc1ccc(NC(=O)CN2C(=O)CCSc3ccccc32)c(C)c1	0
COC(=O)[C@@H]1Cc2ncn(Cc3ccc(Cl)cc3)c2CN1Cc1cccc(C#N)c1	11.2µM
SMILES	Pf Dd2 growth
O=C(NCCN1CCCCC1)C1Cn2cccc2C(=O)N1Cc1cccnc1 (stereo not drawn)	0
CSc1ccc(-c2ccc(=O)n3c2[C@@H]2C[C@@H](CN(S(=O)(=O)c4cccs4)C2)C3)cc1	8.91µM
COC(=O)c1cccc(C(=O)N2CCC(Cc3nc(-c4ccc(F)cc4)no3)CC2)c1	10µM
COc1ccc(OCC(O)CN(C)C)c(CN2CCC(c3ccncn3)CC2)c1 (stereo not drawn)	0
CCc1ccccc1NC(=O)N1CCc2cc(OC)c(OC)cc2C1CC(=O)OC (stereo not drawn)	0
COc1ccc(-c2cc([C@H]3CN4CC[C@H]3C[C@@H]4CN)n(C)n2)cc1OC	11µM
COc1ccc(-c2nc3scc(CCNC(=O)c4cccc(Br)c4)n3n2)cc1	1µM
CC(C)n1c(C2CCCN(C(=O)C3CC3)C2)nn(C)c1=O (stereo not drawn)	0
O=C(NC1CCN(c2cc(-c3cccs3)[nH]n2)C1)c1ccccc1Cl (stereo not drawn)	0
COc1ccc(OC)c(S(=O)(=O)NC[C@H]2C[C@@H]3CCN2C[C@@H]3c2cc(-c3ccco3)nc(C)n2)c1	0
O=C1NCCCCCCN(C(=O)c2cccs2)[C@H]2C[C@H](c3nc(-c4cnccn4)no3)C[C@@H]12	0
CCOC(=O)C1(Cc2ccccc2C)CCCN(Cc2cn(CC(N)=O)c3ccccc23)C1 (stereo not drawn)	14.1µM
COc1ccc(-c2cc([C@H]3CN4CC[C@H]3C[C@@H]4CNC(=O)c3ccco3)n(C)n2)cc1OC	0
COc1cccc(CNC(=O)C2Cn3cccc3C(=O)N2Cc2ccccc2)c1 (stereo not drawn)	0
CCNC(=O)N1CCC(CCOC)(NC(=O)c2cccs2)CC1	0
CC1=C[C@@H](CNS(=O)(=O)c2ccccc2)[C@H](C(C)C)C[C@H]1CC(=O)NCc1ccc(C#N)cc1	4.5µM
Cn1cccc1CN1CCC2(CC(c3cccc(C(F)(F)F)c3)=NO2)C1 (stereo not drawn)	0
O=C(NCCCN1CCCc2ccccc21)C1Cn2cccc2C(=O)N1Cc1cccnc1 (stereo not drawn)	8.91µM
Cc1ncccc1C(=O)N1[C@H]2CC[C@@H]1c1cnc(-c3ccc(F)cc3)nc1C2	0
